The values that follow come from PubChem BioAssay AID1347416 (National Center for Advancing Translational Sciences (NCATS), 2020).

Each structure is given as a SMILES string. About 1,600 (39%) of roughly 4,100 compounds were called active. About 25% were inconclusive and are not listed. Calls come from the whole dose curve; as a rule, active = well fitted inhibition curve with a large enough effect; inconclusive = small, poorly fitted or top-dose-only effect; inactive = no such curve, though single readings can be large or run the other way. This is one part of the list.
Potency is the fitted concentration of half-maximal effect.

The assay is described as follows: qHTS Validation assay for Inhibitors of Plasmodium falciparum Dd2 growth in vitro. Note: nearly all actives have a fitted effect of over 70% in size. As to conditions: P. falciparum Dd2 in RBCs, SYBR Green growth, 72 h; series mostly up to 28.7 µM. In outline: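 P. falciparum Dd2-infected red blood cells (2.5% hematocrit, 0.3% parasitemia) grown 72 h at 37 °C under 5% O2 with compounds in a titration, 29 uM to 0.5 nM final. Growth read as SYBR Green-1 fluorescence after ~16 h lysis; artesunate 300 nM as positive control.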
Consider `CN(c1ccccc1)c1cc(=O)c2ccnc(-c3ccccc3O)c2o1`, for which the Potency result was “inactive”.

For the compound `COc1ccc(CNC(=O)C2CCN(C(=O)c3cc4c(=O)[nH]c(C)cn4n3)CC2)cc1`, the Potency entry is “inactive”.

Take `CC(C)(C)c1ccc(C(=O)N2CCN(C(=O)c3nnn4c3COC(c3ccccc3)C4)CC2)cc1` (configuration not stated): the Potency was 10.6 µM (active).

As for `CCOCc1cnc(C)nc1NCC(=O)c1c(C)[nH]c2cc(C)ccc12`, the Potency was 4.22 µM (active).

Regarding `CC1CCCCN1Cc1c(O)ccc2c(=O)c(-c3nc4ccccc4s3)c(N)oc12` (configuration not stated), the Potency was 1.06 µM (active).

`O=C(c1ccco1)N1CCC(Oc2ccccc2-c2nc(-c3ccccc3)no2)C1` (configuration not stated): the Potency result was “inactive”.

In the case of `CN(C)CCCn1cnc2c(c1=N)C(c1ccccc1)c1ccc3ccccc3c1O2` (configuration not stated), the Potency was 3.76 µM (active).

On to `CCCn1c(SCC(=O)Nc2cc(Cl)ccc2Cl)n[nH]c1=O`, for which the Potency was 5.31 µM (active).

For `COc1cc(NC2CCCCC2O)c2nc(-c3ccc(Cl)cc3)ccc2c1` (configuration not stated), the Potency was 5.31 µM (active).

For the compound `O=C(CC1CCCN(c2cnn(CC3CC3)c(=O)c2)C1)N1CCN(c2ccccn2)CC1` (configuration not stated), the Potency entry is “inactive”.

As to `Cc1cn2nc(C(=O)Nc3ccc4c(c3)OCCO4)cc2c(N(C)Cc2ccccc2)n1`, the Potency result was “inactive”.

`Cn1cccc1CN1C[C@@H](COc2ccncc2)[C@H](c2ccccn2)C1`: the Potency is 13.3 µM (active).

Take `Cc1noc(C)c1CCC(=O)NC1CCc2nn(CC3CC3)c(=O)n2CC1` (configuration not stated): the Potency entry was “inactive”.

Take `N=c1ccn(Cc2ccc(Cl)cc2Cl)cc1`: the Potency is 8.41 µM (active).

`COc1ccc(C(=O)NCc2nnc3ccc(-c4ccc(F)cc4)nn23)c(OC)c1`: the Potency entry was “inactive”.

`CCN(CC)CCN1C(=O)c2ccccc2NC1c1ccc(N(C)C)cc1` (configuration not stated): the Potency was 4.22 µM (active).

As to `O=C(Nc1cccc(-c2nc3ccccc3[nH]2)c1)c1ccc(C(=O)Nc2cccc(-c3nc4ccccc4[nH]3)c2)cc1`, the Potency was 2.66 µM (active).

`O=C1NC(=NC2CCCCC2)C2(CCN(Cc3ccc(F)cc3)C2)N1c1cc(F)cc(F)c1` (configuration not stated): the Potency is 4.22 µM (active).

Take `CCNC(=O)N1CCCCCC1CN1CCc2ccccc2C1` (configuration not stated): the Potency entry was “inactive”.

As for `COc1ccc(CNC[C@H]2O[C@H](Cc3cc(-c4ccccc4)on3)CC[C@@H]2O)cc1`, the Potency was 3.85 µM (active).

Consider `Cc1oc(C(C)C)cc1C(=O)N1CC[C@](C)(O)[C@@H](O)C1`, for which the Potency result was “inactive”.

Take `COc1ccc(CNC(=O)C2CCN(c3nc(-c4ccccc4)nc4c3CCC4)CC2)cc1`: the Potency is 7.5 µM (active).

Take `COc1ccc(-c2cc3ccc(O)c(CN4CCCC(C)C4)c3oc2=O)cc1` (configuration not stated): the Potency is 2.37 µM (active).

As for `OC(CNC1CCCCCC1)COc1cccc2ccccc12` (configuration not stated), the Potency was 1.88 µM (active).

Turning to `Cc1cnc(C(=O)N[C@@H]2CCC[C@@H]2C(=O)NCc2ccc3c(c2)OCO3)cn1`, the Potency result is “inactive”.

For `CCOC(=O)CCCOc1cccn2c(=O)c(-c3cc(C)n(-c4ccc(Cl)cc4)n3)c(C)nc12`, the Potency is 10.6 µM (active).

Regarding `CC(=O)N1CCc2c(sc3c2c(=O)n(Cc2ccccc2)c(=O)n3CC(=O)NCC2CCCO2)C1` (configuration not stated), the Potency result is “inactive”.
